Measurements as given in PubChem BioAssay (NCATS).
Inconclusive results are not listed. Entries that show only a call come without a potency. Calls of active or inactive are those of the source. The call rests on the fitted dose curve; in most records, active means well fitted inhibition curve with a large enough effect; inconclusive means small, poorly fitted or top-dose-only effect; inactive means flat fitted curve, though single readings scatter.

biological target: Calcium and integrin-binding protein 1 (Homo sapiens) (UniProt Q99828); assay: Primary qHTS for Identification of Calcium Integrin Binding Protein 1 (CIB1) Competitor (AID 1508620); details: CIB1-GST / FITC-alphaIIb peptide fluorescence polarization; series mostly up to 114 µM;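 on activity change, negative = inhibition: GST tagged CIB1 binding a fluorescein labelled alphaIIb integrin peptide tracer; top concentration of the series differs between compounds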
Sequence (Q99828 whole entry, looked up): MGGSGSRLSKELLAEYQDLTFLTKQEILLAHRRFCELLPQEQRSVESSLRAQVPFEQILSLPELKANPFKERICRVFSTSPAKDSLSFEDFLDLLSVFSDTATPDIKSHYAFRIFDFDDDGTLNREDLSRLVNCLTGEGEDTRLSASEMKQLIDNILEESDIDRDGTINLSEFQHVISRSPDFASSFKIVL
In short: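 Fluorescence polarization competition: CIB1-GST (1 uM final) preincubated with compound 15 min at room temperature, then FITC-labeled alphaIIb peptide (100 nM final) added for another 15 min. Polarization read at Ex 480/Em 540.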
Potency means the concentration at half of the fitted maximal effect.

Row | SMILES | Potency | activity change, negative = inhibition
1 | NC[C@H]1O[C@H](O[C@H]2[C@H](O[C@@H]3O[C@H](CO)[C@@H](O)[C@H]3O)C(O)[C@H](N)C[C@@H]2N)[C@H](N)[C@@H](O)[C@@H]1O (stereo partly specified) | inactive | 
2 | COc1cccc(CCc2ccccc2OCC(CN(C)C)OC(=O)CCC(=O)O)c1 (stereo unspecified) | inactive | 
3 | CCCCOc1cc(C(=O)NCCN(CC)CC)c2ccccc2n1 | inactive | 
4 | COc1cc2c(cc1OC)[C@@H]1CC(=O)[C@@H](CC(C)C)CN1CC2 | inactive | 
5 | NC(CO)(CO)CO | inactive | 
6 | CCOC(=O)/C=C(C)/C=C/C=C(C)/C=C/c1c(C)cc(OC)c(C)c1C | inactive | 
7 | OC[C@H]1O[C@H](O[C@]2(CCl)O[C@H](CCl)[C@@H](O)[C@@H]2O)[C@H](O)[C@@H](O)[C@H]1Cl | inactive | 
8 | CC(=O)O[C@]1(C(C)=O)CC[C@H]2[C@@H]3C[C@H](C)C4=CC(=O)CC[C@]4(C)[C@H]3CC[C@@]21C | inactive | 
9 | O=c1[nH]c(=O)n([C@H]2CCCO2)cc1F | inactive | 
10 | CC1(C)O[C@@H]2C[C@H]3[C@@H]4C[C@H](F)C5=CC(=O)CC[C@]5(C)[C@H]4[C@@H](O)C[C@]3(C)[C@]2(C(=O)CO)O1 | inactive | 
11 | Cc1cccn2c(=O)c(-c3nnn[nH]3)cnc12 | inactive | 
12 | NCCC(O)(P(=O)(O)O)P(=O)(O)O | inactive | 
13 | CN1CCC(=C2c3ccccc3Sc3ccccc32)CC1 | inactive | 
14 | CCN1CCCC1=O | inactive | 
15 | O=C(N/N=C/c1ccccc1O)c1ccncc1 | inactive | 
16 | CC(C)(C)NC(=O)[C@@H]1CN(Cc2cccnc2)CCN1C[C@@H](O)C[C@@H](Cc1ccccc1)C(=O)N[C@H]1c2ccccc2C[C@H]1O | inactive | 
17 | CCCCS(=O)(=O)N[C@@H](Cc1ccc(OCCCCC2CCNCC2)cc1)C(=O)O | inactive | 
18 | CCCCc1nc(Cl)c(CO)n1Cc1ccc(-c2ccccc2-c2nn[nH]n2)cc1 | inactive | 

Row | SMILES | Potency | activity change, negative = inhibition
19 | Nc1ccc(/C=C/c2ccc(N)cc2S(=O)(=O)O)c(S(=O)(=O)O)c1 |  | -1.2% [at 1.07 µM] (inactive)
20 | C[C@H](O)C(=O)Nc1c(I)c(C(=O)NC(CO)CO)c(I)c(C(=O)NC(CO)CO)c1I | inactive | 
21 | OCc1ccccc1O | inactive | 
22 | COc1cc(/C=C/C(=O)O[C@H]2CC[C@]34C[C@]35CC[C@]3(C)[C@@H]([C@H](C)CCC=C(C)C)CC[C@@]3(C)[C@@H]5CC[C@H]4C2(C)C)ccc1O | inactive | 
23 | NC[C@H]1O[C@H](O[C@H]2[C@H](O)[C@@H](O[C@H]3O[C@H](CO)[C@@H](O)[C@H](N)[C@H]3O)[C@H](N)C[C@@H]2N)[C@H](N)[C@@H](O)[C@@H]1O | inactive | 
24 | CC(=O)Nc1c(I)cc(I)c(C(=O)O)c1I | inactive | 
25 | CCOC(=O)COc1ccc2c(C)c(CCN(CC)CC)c(=O)oc2c1Cl | inactive | 
26 | O=C1OC2(c3ccc(O)cc3Oc3cc(O)ccc32)c2ccccc21 | inactive | 
27 | CCOC(=O)n1ccn(C)c1=S | inactive | 
28 | CCCCOc1ccc(OCCCN2CCOCC2)cc1 | inactive | 
29 | CC(C)(C(=O)c1cccnc1)c1cccnc1 | inactive | 
30 | COC(=O)C1=C(C)NC(C)=C(C(=O)O[C@@H]2CCCN(Cc3ccccc3)C2)[C@@H]1c1cccc([N+](=O)[O-])c1 | inactive | 
31 | Cc1nc2n(c(=O)c1CCN1CCC(c3noc4cc(F)ccc34)CC1)CCC[C@H]2O | inactive | 
32 | O=c1ccc2ccccc2o1 | inactive | 
33 | CCOc1ccc2nc3cc(N)ccc3c(N)c2c1 | 44.7 µM (active) | 
34 | CCN(CC)CCOC(=O)C(c1ccccc1)C1CCCCC1 (stereo unspecified) | inactive | 
35 | CN(C)CCOc1ccccc1Cc1ccccc1 | inactive | 
36 | CCOC(=O)[C@H](CCc1ccccc1)N[C@@H](C)C(=O)N1Cc2ccccc2C[C@H]1C(=O)O | inactive | 
